# Data as given in PubChem BioAssay (Tox21).
# Inconclusive results are not listed. Where a call stands in place of a potency, no number is given. Active and inactive are the calls of the source. Calls follow the shape of the dose curve; as a rule, active = well fitted curve in the direction sought with a large enough effect in the repeat runs; inconclusive = weak or mixed curves; inactive = no such curve, though single readings can be large; an effect the other way counts as inactive or inconclusive.
# Legend:
# [1] = target: Nuclear receptor subfamily 1 group I member 2 (Homo sapiens) (UniProt O75469); test: Human pregnane X receptor (PXR) small molecule agonists, qHTS assay (AID 1346982); conditions: PXR-Luc HepG2, CYP3A4 luciferase reporter, 24 h; series mostly up to 92.4 µM; also: nearly all actives have a fitted effect of over 35% in size; also: potency is read from the fitted curve at half-maximal effect
# Nuclear receptor subfamily 1 group I member 2 (Homo sapiens), sequence (O75469 whole entry, looked up): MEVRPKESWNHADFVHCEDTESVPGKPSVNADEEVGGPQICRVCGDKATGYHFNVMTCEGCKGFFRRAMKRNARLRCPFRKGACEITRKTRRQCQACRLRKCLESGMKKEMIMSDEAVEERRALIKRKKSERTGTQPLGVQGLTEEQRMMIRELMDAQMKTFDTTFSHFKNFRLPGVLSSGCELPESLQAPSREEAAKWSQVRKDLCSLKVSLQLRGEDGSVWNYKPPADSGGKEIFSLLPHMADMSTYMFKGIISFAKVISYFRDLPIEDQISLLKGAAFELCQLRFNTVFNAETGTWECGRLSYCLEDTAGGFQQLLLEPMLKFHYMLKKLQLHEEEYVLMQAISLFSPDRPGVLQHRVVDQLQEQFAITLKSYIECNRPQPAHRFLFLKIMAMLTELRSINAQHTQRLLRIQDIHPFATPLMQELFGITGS
# How it was run: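 Agonist mode qHTS: PXR-Luc HepG2 cells plated 5 hr before DMSO-dissolved compounds were pinned in, cultured 24 hr at 37 C, 5% CO2; ONE-Glo luminescence readout.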
# [2] = target: Cytochrome P450 2D6 (Homo sapiens) (UniProt P10635); test: Cytochrome P450 Family 2 Subfamily D Member 6 (CYP2D6) small molecule antagonists: luciferase reporter qHTS assay (AID 1671196); conditions: P450-Glo CYP2D6 enzyme assay, luciferin luminescence, 1 h; series mostly up to 115 µM; also: nearly all actives have a fitted effect of over 50% in size
# Cytochrome P450 2D6 (Homo sapiens), sequence (P10635 whole entry, looked up): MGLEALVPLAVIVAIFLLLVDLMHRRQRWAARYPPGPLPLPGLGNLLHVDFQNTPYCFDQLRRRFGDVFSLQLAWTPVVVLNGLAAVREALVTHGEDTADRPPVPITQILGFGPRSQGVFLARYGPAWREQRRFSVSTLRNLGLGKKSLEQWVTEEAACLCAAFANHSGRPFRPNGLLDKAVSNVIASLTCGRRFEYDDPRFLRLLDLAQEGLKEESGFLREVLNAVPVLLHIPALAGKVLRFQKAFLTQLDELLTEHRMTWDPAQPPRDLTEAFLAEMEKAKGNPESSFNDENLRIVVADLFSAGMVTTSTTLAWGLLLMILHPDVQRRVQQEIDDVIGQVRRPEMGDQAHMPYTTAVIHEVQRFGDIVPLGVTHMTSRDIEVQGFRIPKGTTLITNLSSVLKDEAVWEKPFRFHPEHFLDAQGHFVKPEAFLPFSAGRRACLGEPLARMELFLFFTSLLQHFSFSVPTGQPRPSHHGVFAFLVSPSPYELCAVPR
# How it was run: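 P450-Glo format: CYP2D6 converts a proluciferin substrate to luciferin in an NADPH-driven reaction lasting 1 h at room temperature. Light output, proportional to CYP2D6 activity, reflects interference by test chemicals.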
# [3] = target: Cytochrome P450 2C9 (Homo sapiens) (UniProt P11712); test: Cytochrome P450 Family 2 Subfamily C Member 9 (CYP2C9) small molecule antagonists: luciferase reporter qHTS assay (AID 1671198); conditions: P450-Glo CYP2C9 enzyme assay, luciferin luminescence; series mostly up to 115 µM; also: nearly all actives have a fitted effect of over 50% in size; also: potency is read from the fitted curve at half-maximal effect
# Cytochrome P450 2C9 (Homo sapiens), sequence (P11712 whole entry, looked up): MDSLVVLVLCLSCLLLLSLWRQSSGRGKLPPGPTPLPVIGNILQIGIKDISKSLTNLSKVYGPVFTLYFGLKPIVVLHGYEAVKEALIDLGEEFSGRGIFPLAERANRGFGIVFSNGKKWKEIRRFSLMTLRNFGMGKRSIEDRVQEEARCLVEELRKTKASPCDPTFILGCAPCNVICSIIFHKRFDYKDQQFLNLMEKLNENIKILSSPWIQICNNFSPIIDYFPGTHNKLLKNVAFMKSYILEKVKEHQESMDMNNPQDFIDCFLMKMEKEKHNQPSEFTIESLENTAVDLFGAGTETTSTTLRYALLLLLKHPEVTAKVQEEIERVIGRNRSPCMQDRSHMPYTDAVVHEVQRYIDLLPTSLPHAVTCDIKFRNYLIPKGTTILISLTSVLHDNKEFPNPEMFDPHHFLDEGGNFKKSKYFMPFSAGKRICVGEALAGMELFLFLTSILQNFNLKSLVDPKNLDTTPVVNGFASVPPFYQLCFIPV
# How it was run: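 CYP2C9 activity was measured with a P450-Glo proluciferin substrate. Enzyme–substrate mix was held with compound for 10 min at room temperature, then NADPH regeneration solution was added for 1 h at 37C. Luciferin product was read as luminescence.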
# [4] = target: Voltage-gated inwardly rectifying potassium channel KCNH2 (Homo sapiens) (UniProt Q12809); test: Human Ether-a-go-go-Related Gene (hERG) channel small molecule antagonists: fluorescence cell-based qHTS assay (AID 1671200); conditions: hERG-U2OS cells, FluxOR thallium flux fluorescence; series mostly up to 76.8 µM; also: nearly all actives have a fitted effect of over 50% in size; also: potency is read from the fitted curve at half-maximal effect
# Voltage-gated inwardly rectifying potassium channel KCNH2 (Homo sapiens), sequence (Q12809 whole entry, looked up): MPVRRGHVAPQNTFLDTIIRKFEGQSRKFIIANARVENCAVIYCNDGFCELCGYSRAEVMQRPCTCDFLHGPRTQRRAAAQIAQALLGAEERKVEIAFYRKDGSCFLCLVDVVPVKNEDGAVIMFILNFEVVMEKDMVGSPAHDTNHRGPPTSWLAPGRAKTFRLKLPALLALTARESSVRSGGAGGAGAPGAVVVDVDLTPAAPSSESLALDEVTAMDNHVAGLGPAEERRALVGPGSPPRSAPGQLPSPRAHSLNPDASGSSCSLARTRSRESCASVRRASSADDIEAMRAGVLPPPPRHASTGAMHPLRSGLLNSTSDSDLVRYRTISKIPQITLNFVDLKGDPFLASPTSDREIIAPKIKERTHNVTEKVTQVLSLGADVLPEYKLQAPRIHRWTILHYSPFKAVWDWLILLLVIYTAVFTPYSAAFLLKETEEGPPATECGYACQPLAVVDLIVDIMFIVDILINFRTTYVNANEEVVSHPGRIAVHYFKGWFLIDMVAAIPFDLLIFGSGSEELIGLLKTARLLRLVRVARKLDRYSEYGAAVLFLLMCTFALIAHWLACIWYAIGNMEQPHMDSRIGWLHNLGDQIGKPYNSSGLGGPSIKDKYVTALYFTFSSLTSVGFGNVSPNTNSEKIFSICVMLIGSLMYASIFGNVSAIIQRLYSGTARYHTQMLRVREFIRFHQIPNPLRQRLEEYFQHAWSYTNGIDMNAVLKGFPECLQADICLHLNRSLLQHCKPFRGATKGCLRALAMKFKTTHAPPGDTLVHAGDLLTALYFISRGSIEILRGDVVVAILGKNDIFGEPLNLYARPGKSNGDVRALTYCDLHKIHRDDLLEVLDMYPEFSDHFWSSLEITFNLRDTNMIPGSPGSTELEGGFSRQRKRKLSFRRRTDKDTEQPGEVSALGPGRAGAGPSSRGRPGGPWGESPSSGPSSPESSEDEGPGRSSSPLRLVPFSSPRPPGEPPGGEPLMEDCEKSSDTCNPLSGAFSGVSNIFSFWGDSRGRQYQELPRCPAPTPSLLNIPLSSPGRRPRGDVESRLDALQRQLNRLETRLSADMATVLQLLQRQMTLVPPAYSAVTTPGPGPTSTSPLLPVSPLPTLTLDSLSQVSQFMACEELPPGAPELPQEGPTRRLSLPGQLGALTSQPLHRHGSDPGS
# How it was run: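 Cell line hERG-U2OS; dye FluxOR II, 1 h RT dark; Tl+ stimulus; ex 480/em 540 nm, read each second for 2 min.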
# [5] = target: Cytochrome P450 3A4 (Homo sapiens) (UniProt P08684); test: Cytochrome P450 Family 3 Subfamily A Member 4 (CYP3A4) small molecule antagonists: luciferase reporter qHTS assay (AID 1671201); conditions: P450-Glo CYP3A4 enzyme, luciferin luminescence, 1 h; series mostly up to 115 µM; also: nearly all actives have a fitted effect of over 50% in size; also: potency is read from the fitted curve at half-maximal effect
# Cytochrome P450 3A4 (Homo sapiens), sequence (P08684 whole entry, looked up): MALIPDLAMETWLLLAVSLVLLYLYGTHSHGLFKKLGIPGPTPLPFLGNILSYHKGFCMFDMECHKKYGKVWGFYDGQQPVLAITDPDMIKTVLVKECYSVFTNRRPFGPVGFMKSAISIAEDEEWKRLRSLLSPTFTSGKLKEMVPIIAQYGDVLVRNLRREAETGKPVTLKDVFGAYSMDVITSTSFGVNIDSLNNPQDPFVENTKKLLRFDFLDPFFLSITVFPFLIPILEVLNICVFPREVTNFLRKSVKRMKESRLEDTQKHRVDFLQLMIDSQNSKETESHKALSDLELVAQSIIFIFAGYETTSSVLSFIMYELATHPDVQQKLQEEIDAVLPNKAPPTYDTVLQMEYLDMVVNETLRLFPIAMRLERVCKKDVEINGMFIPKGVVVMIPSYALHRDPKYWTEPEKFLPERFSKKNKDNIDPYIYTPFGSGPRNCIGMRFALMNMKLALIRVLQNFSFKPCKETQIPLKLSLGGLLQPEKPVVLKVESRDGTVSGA
# How it was run: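 Room-temperature assay throughout: 10 min compound–enzyme/substrate preincubation, 1 h reaction after NADPH regeneration solution, 20 min detection. Luciferin formed from proluciferin substrate is quantified by luminescence.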
# [6] = target: Cytochrome P450 2C19 (Homo sapiens) (UniProt P33261); test: Cytochrome P450 Family 2 Subfamily C Member 19 (CYP2C19) small molecule antagonists: luciferase reporter qHTS assay (AID 1671197); conditions: P450-Glo CYP2C19 enzyme, luciferin luminescence, 1 h; series mostly up to 115 µM; also: nearly all actives have a fitted effect of over 65% in size; also: potency is read from the fitted curve at half-maximal effect
# Cytochrome P450 2C19 (Homo sapiens), sequence (P33261 whole entry, looked up): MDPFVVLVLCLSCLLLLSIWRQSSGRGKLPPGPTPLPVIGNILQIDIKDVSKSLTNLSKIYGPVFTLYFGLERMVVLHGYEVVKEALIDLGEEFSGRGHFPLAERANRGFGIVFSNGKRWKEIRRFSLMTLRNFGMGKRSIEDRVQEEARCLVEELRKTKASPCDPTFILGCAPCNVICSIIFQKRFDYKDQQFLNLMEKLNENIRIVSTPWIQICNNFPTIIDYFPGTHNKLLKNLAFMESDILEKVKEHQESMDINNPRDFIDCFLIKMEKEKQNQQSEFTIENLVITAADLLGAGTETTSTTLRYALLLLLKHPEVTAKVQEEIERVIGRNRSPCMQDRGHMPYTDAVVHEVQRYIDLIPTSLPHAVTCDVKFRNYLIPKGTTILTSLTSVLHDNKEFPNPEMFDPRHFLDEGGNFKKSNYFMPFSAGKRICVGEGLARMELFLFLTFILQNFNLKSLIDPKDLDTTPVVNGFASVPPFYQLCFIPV
# How it was run: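 Inhibition of CYP2C19 was scored from loss of luminescence in a P450-Glo proluciferin substrate assay, NADPH-started and run 1 h at 37C, with ketoconazole as positive control.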
# [7] = target: Cytochrome P450 1A2 (Homo sapiens) (UniProt P05177); test: Cytochrome P450 Family 1 Subfamily A Member 2 (CYP1A2) small molecule antagonists: luciferase reporter qHTS assay (AID 1671199); conditions: P450-Glo CYP1A2 enzyme, luciferin luminescence, 1 h; series mostly up to 115 µM; also: nearly all actives have a fitted effect of over 50% in size; also: potency is read from the fitted curve at half-maximal effect
# Cytochrome P450 1A2 (Homo sapiens), sequence (P05177 whole entry, looked up): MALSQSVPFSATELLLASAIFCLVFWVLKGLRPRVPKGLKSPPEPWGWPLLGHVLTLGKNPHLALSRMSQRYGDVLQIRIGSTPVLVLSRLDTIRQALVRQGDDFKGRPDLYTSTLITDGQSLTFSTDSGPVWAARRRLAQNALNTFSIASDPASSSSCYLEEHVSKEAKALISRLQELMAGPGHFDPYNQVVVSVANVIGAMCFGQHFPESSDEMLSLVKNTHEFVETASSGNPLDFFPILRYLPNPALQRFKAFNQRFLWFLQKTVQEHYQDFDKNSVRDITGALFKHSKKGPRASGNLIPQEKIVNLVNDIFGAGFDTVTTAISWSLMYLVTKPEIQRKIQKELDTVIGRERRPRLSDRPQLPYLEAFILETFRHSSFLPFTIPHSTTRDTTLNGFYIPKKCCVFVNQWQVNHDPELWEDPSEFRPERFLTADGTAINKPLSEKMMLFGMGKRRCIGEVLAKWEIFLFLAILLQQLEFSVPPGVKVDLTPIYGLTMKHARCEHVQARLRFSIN
# How it was run: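 Inhibition of CYP1A2 conversion of proluciferin to luciferin, detected by luminescence. Reaction run 1 h at room temperature with NADPH regeneration after brief compound preincubation.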
SMILES,Potency [1],Potency [2],Potency [3],Potency [4],Potency [5],Potency [6],Potency [7]
CCC(=O)OC/C=C(\C)CCC=C(C)C,inactive,inactive,inactive,inactive,inactive,–,–
CC(C)C(=O)C(C)C,inactive,–,inactive,inactive,inactive,inactive,inactive
C/C(=C\c1ccc(C(=O)O)cc1)c1ccc2c(c1)C(C)(C)CCC2(C)C,inactive,inactive,–,inactive,inactive,–,inactive
O=S(=O)(c1ccc(OCc2ccccc2)cc1)c1ccccc1O,61.1 µM (active),–,39.9 µM (active),inactive,inactive,6.33 µM (active),–
COc1ccc(OC)c(N=Nc2c(O)ccc3ccccc23)c1,9.69 µM (active),–,6.33 µM (active),inactive,2.83 µM (active),10 µM (active),0.894 µM (active)
Cc1cc(F)ccc1-c1cc(N2CC[C@@H](O)[C@H]2CO)ncc1N(C)C(=O)C(C)(C)c1cc(C(F)(F)F)cc(C(F)(F)F)c1,17 µM (active),–,22.1 µM (active),inactive,3.12 µM (active),27.8 µM (active),–
O=c1[nH]cccc1O,inactive,–,–,inactive,inactive,inactive,inactive
CC1=C(/C=C/C(C)=C/C=C/C(C)=C\C(=O)O)C(C)(C)CCC1,34.5 µM (active),–,40 µM (active),–,22.5 µM (active),40 µM (active),40 µM (active)
Cc1ccc2n[nH]nc2c1,inactive,inactive,–,inactive,inactive,–,–
Cc1cc(Br)ccc1NC(=O)CCl,3.44 µM (active),–,39.9 µM (active),inactive,inactive,79.6 µM (active),11.2 µM (active)
NCc1ccco1,inactive,–,inactive,inactive,inactive,inactive,inactive
Cc1cc(C)c(O)c(C(C)(C)C)c1,inactive,inactive,–,inactive,inactive,–,31.7 µM (active)
CC(O)(c1ccc(Cl)cc1)c1ccc(Cl)cc1,27.3 µM (active),–,7.96 µM (active),49 µM (active),inactive,0.113 µM (active),31.7 µM (active)
CN1CC[C@H](c2c(O)cc(O)c3c(=O)cc(-c4ccccc4Cl)oc23)[C@H](O)C1,0.106 µM (active),–,–,–,inactive,inactive,inactive
S=C1NC=NC2N=CNC12 (centres undefined),21.7 µM (active),–,–,inactive,inactive,25.2 µM (active),71 µM (active)
Oc1ccc2c(c1)CCC2,inactive,inactive,inactive,inactive,inactive,–,–
O=C1OCc2ccccc21,inactive,inactive,–,inactive,inactive,–,inactive
CCc1cccc(C)c1N(C(=O)C(=O)O)C(C)COC (centres undefined),inactive,–,–,inactive,inactive,inactive,inactive
Cc1ccc(S(=O)(=O)C(I)I)cc1,19.3 µM (active),–,–,–,39.9 µM (active),1.59 µM (active),31.7 µM (active)
CCCCCCCC/C=C\CCCCCCCC(=O)N(CCO)CCO,60.9 µM (active),–,–,–,15.8 µM (active),19.9 µM (active),–
CSc1nnc(C(C)(C)C)c(=O)[nH]1,inactive,–,35.6 µM (active),inactive,inactive,inactive,inactive
Nc1ccc(Oc2cccc(Oc3ccc(N)cc3)c2)cc1,inactive,–,6.33 µM (active),inactive,6.33 µM (active),11.2 µM (active),inactive
CCCCCCCCCCCC(=O)Cl,inactive,inactive,–,inactive,inactive,–,inactive
CCCCCCCCc1ccc(Nc2ccc(CCCCCCCC)cc2)cc1,inactive,inactive,–,inactive,inactive,–,–
Cc1ccc2nc(-c3ccc(N)cc3)sc2c1S(=O)(=O)O,2.69 µM (active),–,–,inactive,inactive,22.1 µM (active),–
CC1CCC(C(C)(C)O)CC1 (centres undefined),inactive,–,inactive,inactive,inactive,inactive,inactive
CCN(CC)c1ccc2c(c1)Oc1cc(N(CC)CC)ccc1C21OC(=O)c2ccccc21,26.6 µM (active),–,15.5 µM (active),inactive,11 µM (active),38.9 µM (active),–
C1=CCCC1,inactive,–,inactive,inactive,inactive,inactive,inactive
Oc1ccc(C2(c3ccc(O)c(C4CCCCC4)c3)CCCCC2)cc1C1CCCCC1,8.63 µM (active),–,2.52 µM (active),inactive,14.2 µM (active),8.94 µM (active),inactive
CC(C)(C)C1=CC(=O)C(C(C)(C)C)=CC1=O,18.8 µM (active),–,15.5 µM (active),inactive,inactive,6.92 µM (active),17.4 µM (active)
